Here are results for 8 compounds from PubChem BioAssay (Tox21).

Molecules are shown by their SMILES. Unmarked numbers belong to inactive results. Records with an inconclusive call do not appear. Calls of active or inactive are those of the source. Unless noted, calls come from the whole dose curve; as a rule, active = well fitted curve in the direction sought with a large enough effect in the repeat runs; inconclusive = weak or mixed curves; inactive = no such curve, though single readings can be large; an effect the other way counts as inactive or inconclusive.

Test [1] can be described thus: qHTS assay to identify small molecule antagonists of the estrogen receptor beta (ER-beta) signaling pathway - cell viability counter screen (AID 1259382).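 Note: HEK293T cells carrying ER-beta-UAS-bla reporter stimulated with estradiol; series mostly up to about 92 µM; nearly all actives have a fitted effect of over 55% in size.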 An outline of the steps: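 HEK293T ER-beta-UAS-bla, 2% charcoal-stripped FBS; compounds + 1nM E2 16 hr 37C; CellTiter-Glo luminescence, 30 min RT.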
On the technique in general: Quantitative high-throughput screening tests each substance at several concentrations.

For test [2], the target named is Estrogen receptor (Homo sapiens) (UniProt P03372). Description: qHTS assay to identify small molecule agonists of the estrogen receptor alpha (ER-alpha) signaling pathway in the presence of an antagonist (AID 1259383; calls by dose curve; note: top concentration of the series differs between compounds; nearly all actives have a fitted effect of over 15% in size). The method in brief:
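ER-alpha agonism measured under antagonist challenge: 10.0nM ICI-182,780 (final) plus compound, 15 concentrations, 22hr, VM7Luc4E2 ERE-luciferase cells. Read by luminescence.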

Test [3] in a line: qHTS assay to identify small molecule agonists of the estrogen receptor alpha (ER-alpha) signaling pathway in the presence of an antagonist - cell viability counter screen (AID 1259386). For activity change, negative = cytotoxicity: series mostly up to about 92 µM.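 Note: cells exposed to compounds for 22 h at 37 °C before the viability read; nearly all actives have a fitted effect of over 30% in size.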 Note: potency is the fitted concentration of half-maximal effect. An outline of the steps:
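Steps: 5-day stripped-FBS culture; seed and incubate 24hr; add ICI-182,780 (10.0nM final); pin 15-point compound titration; incubate 22hr at 37C; add CellTiter-Fluor at 21hr; read fluorescence.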

Test [4] deals with Progesterone receptor (Homo sapiens) (UniProt P06401). Description: qHTS assay to identify small molecule agonists of the progesterone receptor (PR) signaling pathway (AID 1346784; calls by dose curve; note: nearly all actives have a fitted effect of over 30% in size). The method in brief:
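Seed PR-UAS-bla HEK 293T cells (2% charcoal-stripped FBS), incubate 6 hr at 37C; add compounds in DMSO, 16 hr at 37C; add LiveBLAzer B/G substrate, 2 hr RT; read fluorescence intensity.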

Test [5] shares this target. The experiment in a line: qHTS assay to identify small molecule antagonists of the progesterone receptor (PR) signaling pathway (AID 1346795; active = well fitted inhibition curve with a large enough effect in the signal ratio in the repeat runs, not every such curve was filed as active; the % refers to the signal ratio). An outline of the steps:
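Screening used a GripTite HEK293T line with PR-responsive UAS-beta-lactamase. Cells were challenged with compound in the presence of 1 nM R5020 final for 16 hr at 37C; B/G FRET substrate, 2 hr room temperature, fluorescence.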

Test [6] is described as follows: qHTS assay to identify small molecule antagonists of the progesterone receptor (PR) signaling pathway - cell viability counter screen (AID 1346798). Note: series mostly up to about 92 µM; nearly all actives have a fitted effect of over 50% in size. The method in brief: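 Measures cytotoxicity in parallel with the PR antagonist reporter read: HEK293T PR-UAS-bla cells get compound and R5020 for 16 hr, and remaining viable cells are quantified by CellTiter-Glo luminescence.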

Test [7] in a line: qHTS assay to identify small molecule agonists of the progesterone receptor (PR) signaling pathway - cell viability counter screen (AID 1346799; calls by dose curve; note: nearly all actives have a fitted effect of over 45% in size). An outline of the steps: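 Using the same plates as the PR reporter screen, HEK293T PR-UAS-bla cells received compounds for 16 hr at 37C and were then lysed with CellTiter-Glo; luminescence was read 30 min later at room temperature.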

Test [8] is described as follows: qHTS assay to identify small molecule antagonists of the TGF-beta/Smad signaling pathway - cell viability counter screen (AID 1346824). Note: nearly all actives have a fitted effect of over 50% in size. An outline of the steps: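 SBE-bla HEK 293T cells, incubated overnight, then compound plus 0.25 ng/mL TGF-beta1 (stock added) for 5 hr at 37 C. Viability was read in the same wells by CellTiter-Glo luminescence after 30 min at room temperature.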

Test [9] in a line: qHTS assay to identify small molecule agonists of the TGF-beta/Smad signaling pathway - cell viability counter screen (AID 1346829). Note: top concentration of the series differs between compounds; nearly all actives have a fitted effect of over 45% in size. The method in brief: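 SBE-bla HEK 293T cells plated overnight, compound exposure 5 hr at 37 C. Viability read in the same wells by CellTiter-Glo luminescence after 30 min at room temperature, following the beta-lactamase read.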
Test [10] is described as follows: qHTS assay to identify small molecule agonists of the TGF-beta/Smad signaling pathway (AID 1346859; active = well fitted activation curve with a large enough effect in the signal ratio in the repeat runs, not every such curve was filed as active; the % refers to the signal ratio; note: series mostly up to about 77 µM). The method in brief:
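Beta-lactamase reporter activity downstream of Smad binding elements was measured in stably transfected HEK 293T cells; compounds were incubated for 5 hr, substrate for 2 hr at room temperature.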

Test [11] is described as follows: Human pregnane X receptor (PXR) small molecule agonists, qHTS cell viability counter screen (AID 1346977). Note: nearly all actives have a fitted effect of over 50% in size. The method in brief:
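After a 5hr pre-incubation, PXR-Luc HepG2 cells received compounds plus positive control in DMSO and were kept 24hr at 37C. Cell viability was quantified by fluorescence from CellTiter-Fluor added for the final hour.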

Test [12] can be described thus: Caspase-3/7 induction in CHO-K1 cells by small molecules, qHTS cell viability counter screen (AID 1346979). Note: nearly all actives have a fitted effect of over 35% in size. Note: potency is the fitted concentration of half-maximal effect. The method in brief: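 Multiplexed with Caspase-Glo 3/7 in CHO-K1 cells, this counter screen added CellTiter-Fluor after 16hr of compound exposure and recorded fluorescence 1hr later.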
A short description of test [13]: Caspase-3/7 induction in CHO-K1 cells by small molecules, qHTS assay (AID 1346980). Note: nearly all actives have a fitted effect of over 15% in size. The method in brief:
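Wild-type CHO-K1 cells exposed to compounds for 17hr at 37 C, 5% CO2. Caspase-3/7 activity then measured by Caspase-Glo 3/7 luminescence after 30min at room temperature.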

A short description of test [14]: Caspase-3/7 induction in HepG2 cells by small molecules, qHTS cell viability counter screen (AID 1346981). For activity change, negative = cytotoxicity: series mostly up to about 92 µM. Note: nearly all actives have a fitted effect of over 30% in size. Note: potency is the fitted concentration of half-maximal effect. An outline of the steps:
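The parent HepG2 line is plated at 2,000 cells per well and rested 5 hr before compound pinning from DMSO stocks. Following a 16-hr treatment at 37 C, a fluorogenic live-cell substrate (CellTiter-Fluor) reports viability after 1 hr.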

Test [15] has as its target Nuclear receptor subfamily 1 group I member 2 (Homo sapiens) (UniProt O75469). Description: Human pregnane X receptor (PXR) small molecule agonists, qHTS assay (AID 1346982). Note: nearly all actives have a fitted effect of over 35% in size. An outline of the steps: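 After plating in 5% charcoal-stripped FBS and a 5 hr rest, PXR-Luc HepG2 cells received compounds in DMSO. Following 24 hr at 37 C, ONE-Glo was added and light output read.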

A short description of test [16]: qHTS assay to identify small molecule agonists or antagonists of the thyroid stimulating hormone receptor (TSHR) signaling pathway - wild type cell line counter screen (AID 1259384; calls by dose curve). An outline of the steps:
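Wild-type Hek293 cells, 800/well, 18 h at 37C, then compound with Ro20-1724 for 30 min RT. cAMP by HTRF (cAMP-d2/anti-cAMP cryptate), 1 h RT, fluorescence read. 15 concentrations, triplicates.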

The target of test [17] is Thyrotropin-releasing hormone receptor (Homo sapiens) (UniProt P34981). The experiment in a line: qHTS assay to identify small molecule antagonists of the thyrotropin-releasing hormone receptor (TRHR) signaling pathway (AID 1346877; active = well fitted inhibition curve with a large enough effect in the repeat runs, not every such curve was filed as active; note: series mostly up to about 51 µM). An outline of the steps: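 Human TRHR in HEK293 cells; inhibition of the intracellular calcium rise triggered by 1 nM TRH was followed by fluorescence over 3 min. Compounds were run at 15 concentrations, three replicates each.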

The target is the same in test [18]. The experiment in a line: qHTS assay to identify small molecule agonists of the thyrotropin-releasing hormone receptor (TRHR) signaling pathway (AID 1346891; calls by dose curve;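 note: HEK293 cells expressing TRHR with calcium dye readout; series mostly up to about 58 µM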). An outline of the steps: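 Overnight-plated (18 h, 37 °C, 5% CO2) TRHR-Hek293 cells; 2 h calcium dye at 37 °C; compound in DMSO; 3-min kinetic fluorescence read.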
The nature of test [19]: Caspase-3/7 induction in HepG2 cells by small molecules, qHTS assay (AID 1346978). Note: nearly all actives have a fitted effect of over 15% in size. The method in brief:
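Wild-type HepG2 cells, 2,000/well, settled 5 hr at 37 C and 5% CO2, then compound-treated for 17 hr; caspase-3/7 activity read by luminescent Caspase-Glo 3/7 after 30 min at room temperature.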

In test [20] the target is Thyrotropin receptor (Homo sapiens) (UniProt P16473). The experiment in a line: qHTS assay to identify small molecule antagonists of the thyroid stimulating hormone receptor (TSHR) signaling pathway (AID 1259385; calls by dose curve; note: nearly all actives have a fitted effect of over 20% in size). The method in brief:
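TSHR-HEK293 cells (800/well) plated 18 h, then compounds with Ro20-1724 and TSH at 1.5 ng/mL final, 30 min at room temperature. cAMP quantified by HTRF (cAMP-d2/anti-cAMP-cryptate, 1 h); 15 concentrations in triplicate.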
% is set by controls: 0 for no effect and ±100 for the full control effect.

Sequence of Estrogen receptor (Homo sapiens) (P03372 whole entry, looked up): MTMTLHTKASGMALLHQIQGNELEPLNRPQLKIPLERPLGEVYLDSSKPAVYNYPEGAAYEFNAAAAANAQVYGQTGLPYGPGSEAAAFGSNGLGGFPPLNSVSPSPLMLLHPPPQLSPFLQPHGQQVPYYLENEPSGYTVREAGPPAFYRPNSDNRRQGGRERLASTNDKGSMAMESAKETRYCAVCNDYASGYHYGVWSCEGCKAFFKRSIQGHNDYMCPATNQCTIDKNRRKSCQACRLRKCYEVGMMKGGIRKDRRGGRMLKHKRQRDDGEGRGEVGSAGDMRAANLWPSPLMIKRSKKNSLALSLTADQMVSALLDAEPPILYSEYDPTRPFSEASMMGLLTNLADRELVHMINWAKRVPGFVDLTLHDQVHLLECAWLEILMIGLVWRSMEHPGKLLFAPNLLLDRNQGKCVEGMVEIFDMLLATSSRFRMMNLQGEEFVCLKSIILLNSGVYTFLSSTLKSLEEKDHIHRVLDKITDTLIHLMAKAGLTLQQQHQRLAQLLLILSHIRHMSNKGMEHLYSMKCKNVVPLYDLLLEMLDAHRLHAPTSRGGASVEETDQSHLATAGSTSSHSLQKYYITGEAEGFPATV
Sequence of Nuclear receptor subfamily 1 group I member 2 (Homo sapiens) (O75469 whole entry, looked up): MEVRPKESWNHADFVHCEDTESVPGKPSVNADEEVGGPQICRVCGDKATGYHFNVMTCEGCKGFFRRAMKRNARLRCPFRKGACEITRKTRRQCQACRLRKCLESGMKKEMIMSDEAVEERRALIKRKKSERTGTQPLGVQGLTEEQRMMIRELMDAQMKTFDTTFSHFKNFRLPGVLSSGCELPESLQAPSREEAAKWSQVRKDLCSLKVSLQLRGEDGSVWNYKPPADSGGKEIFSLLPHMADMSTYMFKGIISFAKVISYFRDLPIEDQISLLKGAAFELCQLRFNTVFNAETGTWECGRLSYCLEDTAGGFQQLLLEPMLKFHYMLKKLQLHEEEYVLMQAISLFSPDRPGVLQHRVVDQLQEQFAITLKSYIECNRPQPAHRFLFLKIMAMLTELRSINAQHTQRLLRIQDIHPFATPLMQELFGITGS
Sequence of Thyrotropin-releasing hormone receptor (Homo sapiens) (P34981 whole entry, looked up): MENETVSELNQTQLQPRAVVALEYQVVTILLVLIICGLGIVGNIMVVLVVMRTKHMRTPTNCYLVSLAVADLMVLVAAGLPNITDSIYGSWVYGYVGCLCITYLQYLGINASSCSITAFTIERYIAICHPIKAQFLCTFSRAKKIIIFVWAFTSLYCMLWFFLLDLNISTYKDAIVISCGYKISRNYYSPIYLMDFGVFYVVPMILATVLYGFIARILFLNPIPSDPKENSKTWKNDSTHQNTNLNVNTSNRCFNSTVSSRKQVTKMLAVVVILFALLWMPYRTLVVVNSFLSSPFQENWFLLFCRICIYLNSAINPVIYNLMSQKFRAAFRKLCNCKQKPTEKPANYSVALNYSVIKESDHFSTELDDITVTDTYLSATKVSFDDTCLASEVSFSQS
Sequence of Progesterone receptor (Homo sapiens) (P06401 whole entry, looked up): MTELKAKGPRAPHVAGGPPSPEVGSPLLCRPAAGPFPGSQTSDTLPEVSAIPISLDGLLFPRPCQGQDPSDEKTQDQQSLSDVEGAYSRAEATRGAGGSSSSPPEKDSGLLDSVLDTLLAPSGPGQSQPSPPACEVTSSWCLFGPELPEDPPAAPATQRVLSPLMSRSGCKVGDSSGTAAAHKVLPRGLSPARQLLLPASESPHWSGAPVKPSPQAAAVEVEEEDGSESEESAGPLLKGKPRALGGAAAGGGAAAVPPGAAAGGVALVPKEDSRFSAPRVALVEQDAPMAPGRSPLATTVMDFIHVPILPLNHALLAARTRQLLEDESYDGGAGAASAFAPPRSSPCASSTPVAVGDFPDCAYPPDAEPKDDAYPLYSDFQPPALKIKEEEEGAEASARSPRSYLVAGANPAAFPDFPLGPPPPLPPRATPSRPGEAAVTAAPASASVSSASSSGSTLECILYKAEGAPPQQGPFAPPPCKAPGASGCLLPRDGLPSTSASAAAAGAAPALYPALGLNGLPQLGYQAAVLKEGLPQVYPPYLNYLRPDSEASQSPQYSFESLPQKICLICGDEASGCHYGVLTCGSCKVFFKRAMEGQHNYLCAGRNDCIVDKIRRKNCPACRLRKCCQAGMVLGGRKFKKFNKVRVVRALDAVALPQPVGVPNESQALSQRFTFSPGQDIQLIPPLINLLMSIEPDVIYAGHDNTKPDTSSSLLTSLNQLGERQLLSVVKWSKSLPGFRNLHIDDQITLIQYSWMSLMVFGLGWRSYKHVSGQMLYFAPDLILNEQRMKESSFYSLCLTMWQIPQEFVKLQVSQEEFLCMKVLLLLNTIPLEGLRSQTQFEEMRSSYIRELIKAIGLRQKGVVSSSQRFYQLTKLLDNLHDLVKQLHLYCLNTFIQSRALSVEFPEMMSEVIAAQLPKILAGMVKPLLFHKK
Sequence of Thyrotropin receptor (Homo sapiens) (P16473 whole entry, looked up): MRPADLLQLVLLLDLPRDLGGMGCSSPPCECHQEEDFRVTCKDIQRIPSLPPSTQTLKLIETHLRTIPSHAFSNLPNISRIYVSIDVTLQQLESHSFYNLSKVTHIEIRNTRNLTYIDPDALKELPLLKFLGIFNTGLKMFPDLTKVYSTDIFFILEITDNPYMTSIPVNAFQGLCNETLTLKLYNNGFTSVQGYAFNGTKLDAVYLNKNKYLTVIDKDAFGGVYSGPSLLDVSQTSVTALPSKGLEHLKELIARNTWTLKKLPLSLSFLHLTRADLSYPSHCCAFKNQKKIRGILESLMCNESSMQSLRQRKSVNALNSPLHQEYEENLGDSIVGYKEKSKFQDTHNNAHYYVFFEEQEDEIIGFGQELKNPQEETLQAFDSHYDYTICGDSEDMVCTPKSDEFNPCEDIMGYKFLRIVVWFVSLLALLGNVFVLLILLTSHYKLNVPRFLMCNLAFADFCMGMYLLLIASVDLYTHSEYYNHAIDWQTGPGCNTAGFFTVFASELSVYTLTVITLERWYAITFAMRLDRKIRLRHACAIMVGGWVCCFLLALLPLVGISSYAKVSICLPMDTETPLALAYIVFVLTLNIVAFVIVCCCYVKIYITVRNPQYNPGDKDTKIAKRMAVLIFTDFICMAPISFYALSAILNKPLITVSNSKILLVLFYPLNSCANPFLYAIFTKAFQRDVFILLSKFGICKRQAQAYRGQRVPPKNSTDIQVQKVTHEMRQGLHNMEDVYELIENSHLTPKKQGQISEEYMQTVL

For the compound `Cc1ccc(C(=O)C(=O)O)cc1C`, the call in test [1], in [2], in [8], in test [9], in test [10] and in test [13] was inactive. Further, the Potency result in [3], in [4], in test [5], in test [6], in test [7] and in [11] was “inactive” in each case. Further, the Potency result in test [12], in [14] and in test [15] was “inactive” throughout.
For `C=CCOc1c(Br)cc(C(C)(C)c2cc(Br)c(OCC=C)c(Br)c2)cc1Br`, the compound was called inactive in test [1], in test [2], in [16], in test [8], in test [9] and in test [10]. The compound was called inactive in test [13]. In addition, the Potency entry in test [4], in [5], in test [12] and in test [14] was “inactive” in each case.
As for `CCCCCN(CCCOC)C(=O)C(CCC(=O)O)NC(=O)c1ccc(Cl)c(Cl)c1` (centres undefined), the outcome in test [1], in [2], in test [8], in test [9], in test [10] and in test [17] was inactive. For the same compound, the compound was called inactive in [18], in test [19] and in test [13]. In addition, the Potency entry in test [4], in [12], in [14] and in [15] was “inactive” in each case.
With `COc1ccc(OC)c(NC(=O)CC(C)=O)c1`, the call in test [1], in test [16], in test [20], in test [8], in test [9] and in test [10] was inactive. Moreover, the call in [17], in [18], in test [19] and in test [13] was inactive. Also, the Potency entry in test [3], in test [4], in test [5], in test [6], in test [7] and in test [11] was “inactive” each time. The Potency result in [12] and in test [14] was “inactive” throughout.
On to `C1=C\CC/C=C\CC/1`, for which the compound was classed as inactive in test [1], in test [2], in test [8], in test [9], in test [10] and in test [17]. For the same compound, the compound was classed as inactive in [18], in [19] and in test [13]. For the same compound, the Potency result in test [3], in [4], in test [5], in test [7], in [11] and in test [12] was “inactive” each time. The Potency result in test [14] and in test [15] was “inactive” throughout.
For `CC1=NN(c2ccc(S(=O)(=O)O)cc2)C(=O)C1N=Nc1ccccc1` (centres undefined), the compound was classed as inactive in [1], in test [2], in [8], in test [9], in test [10] and in test [17]. For the same compound, the compound was called inactive in test [18] and in [13]. The Potency is 30.6 µM (active) in [3], 48.6 µM (active) in [12] and 61.1 µM (active) in test [14]. Besides, the Potency entry in test [4], in test [5], in test [6] and in test [7] was “inactive” each time.
As for `CC(=O)N1CCN(c2ccc(O)cc2)CC1`, the result in test [1], in test [2], in test [16], in test [8], in test [9] and in [10] was inactive. Moreover, the call in test [17], in test [18], in test [19] and in test [13] was inactive. In addition, the Potency entry in test [4], in test [5], in test [7], in [11], in test [12] and in test [14] was “inactive” in each case. Further, the Potency entry in [15] is “inactive”.
Take `O=C(Nc1cccc(C2=NCCN2)c1)Nc1cccc(C2=NCCN2)c1`: the activity change, negative = cytotoxicity in test [1] is -2.3% [at 19 µM]; in [3], 1.98% [at 19 µM]; in [6] it was 21% [at 18.9 µM]; in test [7], 7.7% [at 19 µM]; in test [9], -14.4% [at 15.8 µM]; in test [11] it was 1.2% [at 19 µM]. In addition, the activity change, negative = cytotoxicity was 4% [at 19 µM] in [12] and 2.76% [at 19 µM] in test [14]. Also, the activation in [2] was 0.321% [at 19 µM]; in [10], 0.662% [at 15.8 µM]; in test [15], -0.413% [at 19 µM]. Besides, in test [8], the viability change, negative = cytotoxic was -4.13% [at 15.8 µM]. For the same compound, the caspase activation in [19] is -0.792% [at 19 µM].
